# Where “and” joins values, the source holds several entries; their conditions need not be identical. Equal entries are not always repeated. Results filed as inconclusive are left out. Where a call stands in place of a potency, no number is given. Calls of active or inactive are those of the source. Calls come from the whole dose curve; as a rule, active = well fitted curve in the direction sought with a large enough effect; inconclusive = small, poorly fitted or top-dose-only effect, or another doubt; inactive = no such curve, though single readings can be large; an effect the other way counts as inactive or inconclusive.
# Key:
# [1] = qHTS Screen of the MIPE 4.0 Collection Against Ewings Sarcoma (TC32) (AID 1259256); note: nearly all actives have a fitted effect of over 45% in size
# Procedure, shortened: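 After a 4 h attachment period in RPMI/5% FBS, cells were pin-dosed with test compounds; DMSO served as negative and 9.2 uM bortezomib (final) as positive control. Luminescent CellTiter-Glo signal at 48 h defined viability.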
# [2] = P-glycoprotein substrates identified in KB-8-5-11 adenocarcinoma cell line, qHTS therapeutic library screen (AID 1346987); note: nearly all actives have a fitted effect of over 65% in size
# Procedure, shortened: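 P-gp-mediated resistance screen: KB-8-5-11 cells treated 72 h with compounds in dose-response. CellTiter-Glo viability.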
# [3] = NS1 protein of Zika virus - qHTS assay to identify small molecule inhibitors in human HEK 293 cells (AID 1347053); note: nearly all actives have a fitted effect of over 55% in size
# Procedure, shortened: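 Inhibition of NS1 expression was scored in HEK 293 cells given compound 1 h ahead of MR766 virus (MOI = 0.5). Following 24 h at 37 C, two anti-NS1 antibodies generated a TR-FRET signal, scaled between uninfected and infected controls.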
# [4] = qHTS of pediatric cancer cell lines to identify multiple opportunities for drug repurposing: Primary screen for TC32 cells (AID 1347089); note: nearly all actives have a fitted effect of over 60% in size
# Procedure, shortened: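 A viability screen of TC32 cells was run over 48 h, with primary MIPE doses spanning 0.78 nM–46 µM and NPC doses 0.59 nM–46 µM. ATP luminescence (CellTiter-Glo) served as the read-out.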
# [5] = qHTS of pediatric cancer cell lines to identify multiple opportunities for drug repurposing: Primary screen for DAOY cells (AID 1347090); note: nearly all actives have a fitted effect of over 55% in size
# Procedure, shortened: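 Cell viability, CellTiter-Glo luminescence; 500-1,000 cells/well, 8- or 11-point titration, 48 h compound exposure at 37 degrees C, 5% CO2. Controls: DMSO neutral, bortezomib 2.3 µM final as positive.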
# Potency is the fitted concentration of half-maximal effect.
Structure (SMILES),Potency [1],Potency [2],Potency [3],Potency [4],Potency [5]
Cc1cnc(Nc2ccc(CN3CCOCC3)cc2)nc1Nc1cccc(S(=O)(=O)NC(C)(C)C)c1,3.32 µM (active),3.32 µM (active) and 1.84 µM (active),33.2 µM (active),9.3 µM (active),4.69 µM (active)
C[C@H](NCc1ccc2c(c1)nc(NC(=O)c1ccc(-c3cn[nH]c3)s1)n2CCc1ccccc1)C(C)(C)C,2.96 µM (active),2.35 µM (active),8.33 µM (active),9.3 µM (active),2.96 µM (active)
N#CC(=C(N)Sc1ccc(N)cc1)c1ccccc1C(F)(F)F,5.26 µM (active),inactive,inactive,inactive,inactive
CCC[C@H]1C[C@H](C(=O)N[C@@H]([C@@H]2O[C@@H](SC)[C@@H](O)[C@@H](O)[C@@H]2O)[C@H](C)Cl)N(C)C1,inactive,inactive,inactive,inactive,inactive
CC(=O)NCC(=O)N1[C@H]2CC[C@H]1c1cc(Nc3ncc(C(F)(F)F)c(NC4CCC4)n3)ccc12,0.209 µM (active),3.72 µM (active),13.2 µM (active),0.131 µM (active),18.7 µM (active)
CC1(C)O[C@@H]2C[C@H]3[C@@H]4CCC5=CC(=O)C=C[C@]5(C)[C@@H]4[C@@H](O)C[C@]3(C)[C@]2(C(=O)CO)O1,inactive,inactive,inactive,inactive,inactive
C[C@H]1COc2c(N3CCN(C)CC3)c(F)cc3c(=O)c(C(=O)O)cn1c23,inactive,inactive,inactive,inactive,inactive
C=C1C(=CC=C2CCC[C@]3(C)[C@@H]([C@H](C)CCCC(C)(C)O)CC[C@@H]23)C[C@@H](O)C[C@@H]1O,3.72 µM (active),inactive,inactive,16.5 µM (active),4.69 µM (active)
C[C@H]1C[C@H]2[C@@H]3CCC4=CC(=O)C=C[C@]4(C)[C@@H]3C(=O)C[C@]2(C)[C@@]1(O)C(=O)CO,inactive,inactive,inactive,inactive,inactive
CC(C)C[C@H](NC(=O)CNC(=O)c1cc(Cl)ccc1Cl)B1OC(=O)CC(CC(=O)O)(C(=O)O)O1 (some centres undefined),0.332 µM (active),0.935 µM (active),0.209 µM (active),2.94 µM (active),0.148 µM (active)
CC[C@H]1OC(=O)[C@H](C)[C@@H](O[C@H]2C[C@@](C)(OC)[C@@H](O)[C@H](C)O2)[C@H](C)[C@@H](O[C@@H]2O[C@H](C)C[C@H](N(C)C)[C@@H]2O)[C@](C)(OC)C[C@@H](C)C(=O)[C@H](C)[C@@H](O)[C@]1(C)O,inactive,inactive,inactive,inactive,inactive
CC(=O)OCC(=O)[C@@]12N=C(C)O[C@H]1C[C@H]1[C@@H]3CCC4=CC(=O)C=C[C@]4(C)[C@@H]3[C@@H](O)C[C@@]12C,inactive,inactive,inactive,inactive,inactive
O=C1NCCc2[nH]c(-c3ccncc3)cc21,5.26 µM (active),7.43 µM (active),9.35 µM (active),11.7 µM (active),4.69 µM (active)
CN[C@@H]1C[C@H]2O[C@@](C)([C@H]1OC)n1c3ccccc3c3c4c(c5c6ccccc6n2c5c31)C(=O)N[C@H]4O,0.187 µM (active),1.87 µM (active),0.418 µM (active),2.94 µM (active),0.469 µM (active)
Cc1coc2c1C(=O)C(=O)c1c-2ccc2c(C)cccc12,inactive,inactive,inactive,inactive,inactive
OCC(O)C(O)C(O)CO (centres undefined),inactive,inactive,inactive,inactive,inactive
CC(=O)[C@]1(O)Cc2c(O)c3c(c(O)c2[C@@H](O[C@H]2C[C@H](N)[C@@H](O)[C@H](C)O2)C1)C(=O)c1ccccc1C3=O,0.0047 µM (active),0.833 µM (active),1.05 µM (active),0.587 µM (active),0.935 µM (active)
CC(Oc1ccc(O)cc1)(P(=O)(O)O)P(=O)(O)O,inactive,inactive,inactive,inactive,inactive
NC(=O)Nc1sc(-c2ccc(F)cc2)cc1C(N)=O,1.48 µM (active),8.33 µM (active),inactive,3.7 µM (active),0.469 µM (active)
CCCCCCCCCCCC(CC1OC(=O)C1CCCCCC)OC(=O)C(CC(C)C)NC=O (centres undefined),inactive,inactive,inactive,inactive,inactive
CCCCC(=O)O[C@]1(C(=O)CO)[C@@H](C)C[C@H]2[C@@H]3CCC4=CC(=O)C=C[C@]4(C)[C@@]3(F)[C@@H](O)C[C@@]21C,inactive,inactive,inactive,inactive,inactive
NC(=O)c1cccc(-c2cccc(OC(=O)NC3CCCCC3)c2)c1,inactive,inactive,inactive,inactive,inactive
N#Cc1c(NC(=O)c2cccc3ccccc23)sc2c1CCCC2,0.235 µM (active),418 nM (active) and 291 nM (active),10.5 µM (active),1.04 µM (active),0.296 µM (active)

Structure (SMILES),Potency [1],Potency [2],Potency [3],Potency [4],Potency [5]
COC1=C(OC)C(=O)C(CC=C(C)CCC=C(C)CCC=C(C)CCC=C(C)CCC=C(C)CCC=C(C)CCC=C(C)CCC=C(C)CCC=C(C)CCC=C(C)C)=C(C)C1=O,inactive,inactive,inactive,inactive,inactive
O=C(CCCCCCC(=O)Nc1cccnc1)NO,5.26 µM (active),18.7 µM (active),inactive,20.8 µM (active),14.8 µM (active)
CC(C)(O)Cn1c(NC(=O)c2ccc(-c3cn[nH]c3)s2)nc2cc(CN3CCOCC3)ccc21,3.32 µM (active),3.72 µM (active),5.26 µM (active),8.29 µM (active),2.35 µM (active)
N#CC(=C(O)c1ccc(Cl)cc1Cl)c1nc2cc(Cl)ccc2c(=O)[nH]1,inactive,inactive,inactive,inactive,inactive
CCOC(=O)C=C[C@H](C[C@@H]1CCNC1=O)NC(=O)[C@@H](CC(=O)[C@@H](NC(=O)c1cc(C)on1)C(C)C)Cc1ccc(F)cc1,inactive,inactive,inactive,inactive,inactive
Nc1ccn(C2CO[C@H](CO)O2)c(=O)n1 (some centres undefined),inactive,inactive,inactive,inactive,inactive
O=C(NNC(=O)c1ccc(CNS(=O)(=O)c2ccc(F)c(Cl)c2)cc1)c1ccccc1,inactive,inactive,inactive,inactive,inactive
COc1ccc(C(C)=O)c(O)c1,inactive,inactive,inactive,inactive,1.87 µM (active)
C[C@@H]1C(=O)O[C@H]2CC34[C@H]5C[C@@H](C(C)(C)C)C36[C@H](OC(=O)[C@@H]6O)O[C@@]4(C(=O)O5)[C@]21O (some centres undefined),inactive,inactive,inactive,inactive,inactive
CC(C)(O)CC[C@@H](O)[C@](C)(O)[C@H]1CC[C@@]2(O)C3=CC(=O)[C@@H]4C[C@@H](O)[C@@H](O)C[C@]4(C)[C@@H]3CC[C@]12C,inactive,inactive,inactive,inactive,inactive
CN(C)c1ccc(C(=O)NCCCCCCC(=O)NO)cc1,0.296 µM (active),3.72 µM (active),inactive,2.62 µM (active),2.35 µM (active)
O=S(=O)(O)CCSSCCS(=O)(=O)O,inactive,inactive,inactive,inactive,inactive
CC(=O)N[C@H]1[C@@H]([C@H](O)[C@H](O)CO)OC(C(=O)O)=C[C@@H]1N=C(N)N,inactive,inactive,inactive,inactive,inactive
CC(=O)N[C@@H]1[C@H](O[C@@H]2c3ccc(c(Cl)c3)Oc3cc4cc(c3O[C@H]3O[C@H](CO)[C@@H](O)[C@H](O)[C@H]3NC(=O)CCCCCCCC(C)C)Oc3ccc(cc3Cl)C[C@H]3NC(=O)[C@H](N)c5ccc(O)c(c5)Oc5cc(O)cc(c5)[C@H](NC3=O)C(=O)N[C@H]4C(=O)N[C@H]3C(=O)N[C@@H]2C(=O)N[C@@H](C(=O)O)c2cc(O)cc(O[C@H]4O[C@H](CO)[C@@H](O)[C@H](O)[C@H]4O)c2-c2cc3ccc2O)O[C@H](CO)[C@@H](O)[C@@H]1O,inactive,inactive,–,inactive,inactive
O=C(C=Cc1ccc(CN(CCO)CCc2c[nH]c3ccccc23)cc1)NO,0.148 µM (active),0.59 µM (active),–,0.93 µM (active),0.469 µM (active)
CC(=O)N1CCN(c2ccc(OCc3nn(C)c(C)c3-c3cccc4c(CCCOc5cccc6ccccc56)c(C(=O)O)n(Cc5cccnc5)c34)cc2)CC1,0.743 µM (active),inactive,inactive,–,0.118 µM (active)
CN(C)CC(=O)N1CCC(c2ccc(NC(=O)c3ncc(C#N)[nH]3)c(C3=CCCCC3)c2)CC1,20.9 µM (active),inactive,–,inactive,–
C#C[C@]1(O)CC[C@@H]2[C@@H]3CCc4cc(O)ccc4[C@H]3CC[C@@]21C,20.9 µM (active),11.8 µM (active),–,inactive,14.8 µM (active)
CCOC(=O)[C@@H](N)Cc1ccc(-c2cc(O[C@H](c3ccc(Cl)cc3-n3ccc(C)n3)C(F)(F)F)nc(N)n2)cc1,20.9 µM (active),inactive,–,inactive,–
Cn1c(Nc2ccc(C(F)(F)F)cc2)nc2cc(Oc3ccnc(-c4ncc(C(F)(F)F)[nH]4)c3)ccc21,2.09 µM (active),20.9 µM (active),–,16.5 µM (active),18.7 µM (active)
CCN(CC)Cc1ccc2cc(COC(=O)Nc3ccc(C(=O)NO)cc3)ccc2c1,0.662 µM (active),7.43 µM (active),–,5.87 µM (active),2.96 µM (active)
CC(=O)O[C@@]12CO[C@H]1C[C@H](O)[C@@]1(C)C(=O)[C@H](O)C3=C(C)[C@@H](OC(=O)C(O)[C@@H](NC(=O)OC(C)(C)C)c4ccccc4)C[C@@](O)([C@@H](OC(=O)c4ccccc4)[C@@H]21)C3(C)C (some centres undefined),inactive,0.0166 µM (active),–,0.0001 µM (active),0.001 µM (active)

# Reference: PubChem BioAssay (NCATS)
